These results are taken from publication PMC4336329 (PLoS ONE, 2015).

In all, about 310,000 compounds went through this assay and about 14,000 (4.5%) showed an effect of 50% or more. Effects have a minus sign here. This is one part of a sample in which strong results are shown more often than they occur.
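Further: peak tail current of the secondary pulse compared with the same well before compound.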

Chain of human ether-à-go-go-related gene (hERG) potassium channel (Q12809 whole entry, looked up): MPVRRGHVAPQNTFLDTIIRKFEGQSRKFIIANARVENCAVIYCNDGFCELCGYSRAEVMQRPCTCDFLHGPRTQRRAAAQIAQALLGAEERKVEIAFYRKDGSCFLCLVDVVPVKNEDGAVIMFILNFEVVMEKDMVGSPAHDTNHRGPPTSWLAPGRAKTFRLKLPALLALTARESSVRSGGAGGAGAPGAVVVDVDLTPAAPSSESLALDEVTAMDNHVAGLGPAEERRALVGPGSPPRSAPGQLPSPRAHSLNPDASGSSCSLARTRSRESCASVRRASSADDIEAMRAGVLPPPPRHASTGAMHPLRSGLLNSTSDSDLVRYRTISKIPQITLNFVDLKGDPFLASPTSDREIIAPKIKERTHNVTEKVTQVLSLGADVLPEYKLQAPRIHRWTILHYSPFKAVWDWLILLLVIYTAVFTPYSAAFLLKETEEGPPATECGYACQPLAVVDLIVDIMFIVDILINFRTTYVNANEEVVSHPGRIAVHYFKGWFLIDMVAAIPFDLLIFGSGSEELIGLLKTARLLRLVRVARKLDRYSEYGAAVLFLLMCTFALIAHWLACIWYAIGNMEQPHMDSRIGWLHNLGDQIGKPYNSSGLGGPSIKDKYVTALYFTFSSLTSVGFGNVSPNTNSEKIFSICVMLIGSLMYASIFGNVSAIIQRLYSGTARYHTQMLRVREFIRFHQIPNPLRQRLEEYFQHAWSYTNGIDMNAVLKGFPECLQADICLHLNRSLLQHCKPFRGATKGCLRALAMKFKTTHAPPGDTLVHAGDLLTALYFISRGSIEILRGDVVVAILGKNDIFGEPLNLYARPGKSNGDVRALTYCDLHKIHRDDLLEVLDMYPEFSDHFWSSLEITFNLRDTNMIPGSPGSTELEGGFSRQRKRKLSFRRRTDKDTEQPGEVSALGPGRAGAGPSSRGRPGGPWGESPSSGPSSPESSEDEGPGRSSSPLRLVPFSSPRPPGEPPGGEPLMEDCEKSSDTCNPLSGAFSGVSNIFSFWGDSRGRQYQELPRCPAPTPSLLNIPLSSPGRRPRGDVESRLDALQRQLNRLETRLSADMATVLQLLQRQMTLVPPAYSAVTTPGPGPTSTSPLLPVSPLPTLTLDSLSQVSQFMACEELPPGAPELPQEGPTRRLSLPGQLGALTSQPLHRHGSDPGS

The experiment has as its target human ether-à-go-go-related gene (hERG) potassium channel (human, UniProt Q12809). The experiment is described as follows: primary screen, population patch clamp on CHO cells stably expressing hERG; higher = less effect of the substance.
For the compound `CCc1ccc(C(O)(CNCc2ccccc2)c2ccccc2)cc1` (stereo not shown), the “hERG current change (%, negative = inhibition) at 10uM” value is on record as -41.6%.
Consider `CN1CCN(C(=O)CCN2C(=O)/C(=C/c3ccccc3Cl)SC2=S)CC1`, for which the “hERG current change (%, negative = inhibition) at 10uM” value was 9.65%.
For the compound `Cc1cc(=O)oc(C)c1C(=O)NCc1ccc(F)cc1`, the “hERG current change (%, negative = inhibition) at 10uM” value is -15.9%.
The value for `Cc1oc(-c2ccc(Cl)cc2)nc1CN1CCCC(C(=O)NCc2ccco2)C1` (stereo not shown) was -71.9%.
Turning to `CS(=O)(=O)N(CC(=O)N1CCN(Cc2ccccc2)CC1)c1cccc(F)c1`, the “hERG current change (%, negative = inhibition) at 10uM” value is reported as -36.3%.
With `CCN1C(=O)N[C@@H](c2ccccc2)[C@H](C(=O)OC)[C@H]1C`, the “hERG current change (%, negative = inhibition) at 10uM” value is recorded as -6.4%.
Consider `Cc1csc(NC(=O)c2cccs2)n1`, for which the “hERG current change (%, negative = inhibition) at 10uM” value stood at -1.76%.
As for `COc1cc(C(C)=O)ccc1OCC(O)CN1CCN(c2ccc(C)c(C)c2)CC1` (stereo not shown), the “hERG current change (%, negative = inhibition) at 10uM” value stood at -39.6%.
In the case of `CCCCNC(=O)CN1CCN(Cc2ccc3cc(OC)ccc3c2)CC1.O=C(O)C(=O)O`, the “hERG current change (%, negative = inhibition) at 10uM” value is recorded as -69%.
As to `O=C(NCC1CC1)Nc1ccccc1`, the “hERG current change (%, negative = inhibition) at 10uM” value is recorded as 16.3%.
Consider `O=C(NCCc1ccncc1)Nc1cccc(Cl)c1`, for which the “hERG current change (%, negative = inhibition) at 10uM” value is -3.75%.
As for `Cl.Cn1c(C(=O)N2CCN(Cc3ccc4c(c3)OCO4)CC2)cc2sccc21`, the figure is -8.46%.
The value for `CCOC(=O)c1cc(NC(=O)c2ccc(C)cc2)c(=O)oc1C(F)(F)F` was -2.5%; that for `Cc1ccc(F)cc1NC(=O)CN1C(=O)NC2(CCCc3ccccc32)C1=O` (stereo not shown) was -1.5%; that for `Cn1nc(C(C)(C)C)c([N+](=O)[O-])c1C(=O)N1CCOCC1` was 17.3%.
`COc1ccccc1-c1cc(C(=O)NC2CCN(C)CC2)c2ccc(Cl)c(C)c2n1`: the “hERG current change (%, negative = inhibition) at 10uM” value is -42%.
The value for `COc1cc(OC)c2cc[nH]c2c1` was 27.3%.
In the case of `Clc1ccccc1Cn1c(/C=C/c2ccco2)nc2ccccc21`, the “hERG current change (%, negative = inhibition) at 10uM” value was 13.5%.
The value for `Cc1occc1-c1nnc(SCC(=O)N2CCN(c3ccccc3F)CC2)n1C` was 4.99%.
Consider `COc1ccc2sc(N(CCCN(C)C)C(=O)c3nc4ccccc4s3)nc2c1.Cl`, for which the “hERG current change (%, negative = inhibition) at 10uM” value was -5.36%.
As to `O=C(Nc1cc(=O)[nH]c2nc(-c3ccccc3)nn12)c1ccccc1Cl`, the “hERG current change (%, negative = inhibition) at 10uM” value is reported as 15.3%.
Consider `Cc1cc(C)n(C(=O)COc2c(C)cccc2C)n1`, for which the “hERG current change (%, negative = inhibition) at 10uM” value was 11%.
Consider `CCOC(=O)N1CCC(N2Cc3cccc(C(=O)NCc4ccc(OC)cc4)c3C2=O)CC1`, for which the “hERG current change (%, negative = inhibition) at 10uM” value is on record as -40%.
As to `Cc1ccc(NS(=O)(=O)c2cccc(C(=O)NCC(c3ccc(F)cc3)N3CCOCC3)c2)cc1` (stereo not shown), the “hERG current change (%, negative = inhibition) at 10uM” value is recorded as -16.8%.
Take `COc1ccc(C(=O)c2coc3ccc(O)cc23)cc1`: the “hERG current change (%, negative = inhibition) at 10uM” value is given as 7.61%.
For `S=C(Nc1ccc2cn[nH]c2c1)Nc1ccccc1Cl`, the “hERG current change (%, negative = inhibition) at 10uM” value is recorded as -4.68%.
As for `Cc1onc(-c2ccccc2Cl)c1C(=O)O/N=C(\N)c1ccc([N+](=O)[O-])o1`, the “hERG current change (%, negative = inhibition) at 10uM” value came to -43.6%.
`Cc1ccc(N=C2S/C(=C/c3cccc(OCC(=O)O)c3)C(=O)N2C)cc1C`: the “hERG current change (%, negative = inhibition) at 10uM” value amounted to 20.5%.
The value for `CCOc1ccc(C(NC(=O)c2ccco2)c2ccc(OC)c(OC)c2)cc1` (stereo not shown) was -39.9%.
As for `CCOC(=O)C1(Cc2ccccc2)CCN(Cc2cccc3nccnc23)CC1`, the “hERG current change (%, negative = inhibition) at 10uM” value is reported as -59.9%.
`COc1cccc(-c2nc(-c3ccccc3)no2)c1`: the “hERG current change (%, negative = inhibition) at 10uM” value is 1.72%.
For the compound `CCn1nc(C)c(NC(=O)c2ccc(Cl)cc2)c1C`, the “hERG current change (%, negative = inhibition) at 10uM” value is given as 5.72%.
The value for `CCOC(=O)c1sc(NC(=O)CN2CCN(c3ccc(OC)cc3)CC2)nc1C` was -20.6%; that for `CCn1cc(C(=O)NCC(C)C)c(=O)c2cc(F)c(N3CCN(C(=O)c4ccco4)CC3)cc21` was -59.9%.
As for `O=C(c1ccc2c(c1)OCO2)N(c1ccc(Cl)cc1)C1C=CS(=O)(=O)C1` (stereo not shown), the figure is -16.8%; as for `COc1ccc(CCN(C)Cc2c(O)ccc3ccccc23)cc1OC`, -74%; as for `CCN(CC)C(=O)C1CCN(Cc2ccc(Br)cc2)CC1.O=C(O)C(=O)O`, -51.4%.
With `Cc1ccc(NC(=O)/C=C/c2ccc3c(c2)OCO3)cc1S(=O)(=O)N1CCOCC1`, the “hERG current change (%, negative = inhibition) at 10uM” value is given as -13%.
For the compound `Cc1ccccc1-c1nnn(Cc2ccc(F)cc2Cl)n1`, the “hERG current change (%, negative = inhibition) at 10uM” value was 10.6%.
In the case of `Cc1cc(S(=O)(=O)N2CCCC(C)C2)ccc1-n1cnnn1` (stereo not shown), the “hERG current change (%, negative = inhibition) at 10uM” value is 5.72%.
With `COc1cccc(CCNC(=O)c2ccc(OC)c(OC3CCN(C(C)C)CC3)c2)c1`, the “hERG current change (%, negative = inhibition) at 10uM” value is reported as -57.4%.
Take `CCOC(=O)C1(CC2CC2)CCN(Cc2cc(Cl)c(O)c(OC)c2)CC1`: the “hERG current change (%, negative = inhibition) at 10uM” value was -57.1%.
The value for `O=C(Nc1ccc(N2CCOCC2)c2nonc12)C1CCCC1` was 3.34%; that for `Cc1ccc(S(=O)(=O)Nc2cccc(C(=O)N3CCCC3)c2)cc1F` was -0.933%; that for `CCCN1Cc2cccc(C(=O)Nc3ccc(CC)cc3)c2C1=O` was 8.1%.
Regarding `Cc1cc(C)n2nc(SCc3nnc(SCc4ccccc4C)s3)nc2n1`, the “hERG current change (%, negative = inhibition) at 10uM” value is listed as -64.9%.
In the case of `Cc1cccc(NS(=O)(=O)c2cccc(C(=O)NCC3(N4CCCCC4)CCCCC3)c2)c1`, the “hERG current change (%, negative = inhibition) at 10uM” value is -89.9%.
As for `Cc1sc(NC(=O)C2=COCCO2)nc1-c1ccc(Cl)cc1`, the figure is 13%.
In the case of `COc1ccc(C(=O)Nc2ccc3nc(N4CCN(C)CC4)cc(C)c3c2)c(OC)c1`, the “hERG current change (%, negative = inhibition) at 10uM” value is given as -0.388%.
`O=C(Nc1cccc(Cl)c1)OCc1cn(-c2ccc(Cl)cc2)nn1`: the “hERG current change (%, negative = inhibition) at 10uM” value is recorded as 1.69%.
In the case of `CCCCCn1c(=N)n(CC(O)COc2ccccc2OC)c2ccccc21.Cl` (stereo not shown), the “hERG current change (%, negative = inhibition) at 10uM” value is -81.1%.
Consider `Cc1c(CCOC(=O)c2cc([N+](=O)[O-])cc([N+](=O)[O-])c2)sc[n+]1CCCCS(=O)(=O)[O-]`, for which the “hERG current change (%, negative = inhibition) at 10uM” value is listed as 23.4%.
Regarding `O=C(C1CC1)N1CCc2cc(S(=O)(=O)NCC3COc4ccccc4O3)ccc21` (stereo not shown), the “hERG current change (%, negative = inhibition) at 10uM” value is listed as 6.27%.
The value for `CS(=O)(=O)c1ccc(Oc2ccc(-c3nnco3)cc2)c([N+](=O)[O-])c1` was -7.35%; that for `CC(=O)c1cccc(NC(=O)CCOc2ccccc2)c1` was 6.88%.
`CCOC(=O)N1CCN(c2c(N3CCN(c4ccc(OC)cc4)CC3)c(=O)c2=O)CC1`: the “hERG current change (%, negative = inhibition) at 10uM” value was -46.6%.
The value for `Cc1cc(F)ccc1S(=O)(=O)NCC(c1cccnc1)N1CCc2ccccc21` (stereo not shown) was -1.61%.
For the compound `CCOC(=O)N1CCN(c2ccc(F)cc2[N+](=O)[O-])CC1`, the “hERG current change (%, negative = inhibition) at 10uM” value was -10.5%.
For `CCN1CCN(c2oc(COc3ccc(-c4ccccc4)cc3)nc2C#N)CC1`, the “hERG current change (%, negative = inhibition) at 10uM” value is listed as -55.8%.
As for `COc1cc(CCc2ccc3c(c2)OCO3)oc(=O)c1`, the figure is 4.95%; as for `O=C(CN1C(=O)NC(c2ccccc2)(c2ccccc2)C1=O)N1CCN(c2ccccc2F)CC1`, -17.4%.
For the compound `O=C(/C=C/c1cccc(F)c1)Nc1cc(S(=O)(=O)N2CCOCC2)ccc1N1CCCC1`, the “hERG current change (%, negative = inhibition) at 10uM” value is on record as -57.7%.
The value for `COc1ccc(/C=N/Nc2nncc3ccccc23)c(OC)c1` was 10.7%.
Regarding `O=C(c1ccco1)N1CCN(c2ccc(Cl)c(Cl)c2)CC1`, the “hERG current change (%, negative = inhibition) at 10uM” value is given as -29.7%.
The value for `CCCCCn1c(SCCN2CCOCC2)nc2c1c(=O)[nH]c(=O)n2C` was -66.5%; that for `OCCC1CN(Cc2ccccc2O)CCN1CCCc1ccccc1` (stereo not shown) was -74.8%; that for `Cc1nonc1OCCCNc1ccc([N+](=O)[O-])cc1Cl` was 9.59%.
For `COc1ccc(Nc2nnc(SCc3cc(=O)n4ccsc4n3)s2)cc1`, the “hERG current change (%, negative = inhibition) at 10uM” value is given as -68.9%.
As for `CN1CCN(c2oc(COc3ccc(-c4ccccc4)cc3)nc2C#N)CC1`, the figure is -19%; as for `COc1ccc(CN2CCC(C(=O)N(C)CCc3ccc(OC)c(OC)c3)CC2)c(OC)c1.O=C(O)C(=O)O`, -44.9%.
For the compound `CCOC(=O)Cc1cc(OC)c(OC)cc1Cc1cc(OC)c(OC)cc1CC(=O)OCC`, the “hERG current change (%, negative = inhibition) at 10uM” value is recorded as 9.74%.
As to `CCCc1c(C)c(C#N)c2nc3ccccc3n2c1NCCCN1CCOCC1`, the “hERG current change (%, negative = inhibition) at 10uM” value was found to be -44%.
In the case of `O=C(CNC(=O)c1ccc(Br)cc1)OCC(=O)c1ccccc1`, the “hERG current change (%, negative = inhibition) at 10uM” value is 10.2%.
With `CCS(=O)(=O)N1Cc2ccccc2CC1C(=O)NCCc1c[nH]c2ccccc12` (stereo not shown), the “hERG current change (%, negative = inhibition) at 10uM” value is recorded as -0.595%.
The value for `Fc1ccc(Cn2nnnc2C(c2cccs2)N2CCN(C3CCCCC3)CC2)cc1` (stereo not shown) was -66.4%.
Regarding `CC(=O)N1CCN(c2ccc(NC(=O)c3cccc(Cl)c3)cc2)CC1`, the “hERG current change (%, negative = inhibition) at 10uM” value is on record as -7.02%.
Regarding `Cc1cc(=O)[nH]c2c1cnn2Cc1ccccc1`, the “hERG current change (%, negative = inhibition) at 10uM” value is on record as 3.72%.
For `Cc1ccc(CNS(=O)(=O)c2cc3c4c(c2)CCN4C(=O)CC3)cc1`, the “hERG current change (%, negative = inhibition) at 10uM” value is on record as -29.4%.
The value for `Cc1ccc(C2CC(c3ccccc3C)n3nc(N)nc3N2)cc1` (stereo not shown) was -14.6%.
For the compound `COC(=O)c1c(C)[nH]c(C(=O)CN(C)CC(=O)Nc2cccc(F)c2)c1C`, the “hERG current change (%, negative = inhibition) at 10uM” value was -22.2%.
With `Cc1cc(C)c(NC(=O)CSc2nnc(CN3CCOCC3)n2C)c(C)c1`, the “hERG current change (%, negative = inhibition) at 10uM” value is on record as 13.5%.
Take `C=CCNC(=O)c1nn2cccnc2c1Cl`: the “hERG current change (%, negative = inhibition) at 10uM” value came out at 12.7%.
In the case of `O=C(CCNC(=O)Cn1ccc2ccccc2c1=O)NCCCN1CCN(c2ccccc2F)CC1`, the “hERG current change (%, negative = inhibition) at 10uM” value was 10.1%.
Regarding `CC1CN(C(=O)CCC(=O)NC2CCN(Cc3ccccc3)CC2)c2ccccc2O1` (stereo not shown), the “hERG current change (%, negative = inhibition) at 10uM” value came to -26.7%.
For the compound `CCOC(=O)c1ccc(NC(=O)CN2CCN(Cc3ccccc3)CC2)cc1`, the “hERG current change (%, negative = inhibition) at 10uM” value is on record as -51%.
Consider `Cc1nnc(SCC(=O)N2CCCC2)n(N)c1=O`, for which the “hERG current change (%, negative = inhibition) at 10uM” value turned out to be 14.1%.
Take `CCOC(=O)N1CCN(C(=O)CSCC(=O)Nc2nc(-c3ccc(-c4ccccc4)cc3)cs2)CC1`: the “hERG current change (%, negative = inhibition) at 10uM” value is given as -11.9%.
The value for `Cc1nc2cc(-c3cccc(F)c3)nn2c(C)c1CCC(=O)N1CCN(c2ccccn2)CC1` was -13.1%.
